Test results from ChEMBL document CHEMBL3988442, “University of Dundee, Small-Polar-MMV Screening Library” (2021).
Screen size: about 48,000 compounds; about 13,000 (27%) showed an effect of 50% or more. The list shows a part of the results.

tested on: Wolbachia pipientis; test: Anti-Wolbachia Cell-Based Screen; format: functional; set-up: scale not given: in the data most compounds retested in dose-response had high values; details: 5 µM

| Compound | Percent Effect [%] |
| --- | --- |
| CS(=O)(=O)NC[C@H]1Cn2c(-c3ccccc3)cnc2CO1 | -16.47 |
| CC(C)c1ccc(OCn2ccc(C(=O)N3CCCC3)n2)cc1 | -7.702 |
| Cc1nnc(CCNC(=O)c2coc(CN3CCOCC3)c2)s1 | -3.668 |
| CNc1nc(C)c(C(=O)N2CCCCC2CCc2ccc(O)cc2)s1 (configuration not stated) | -31.11 |
| CC(NCC1CCN(CCO)CC1)c1ccc(OC(F)(F)F)cc1 (configuration not stated) | 5.514 |
| CCCn1nccc1C(=O)N1CCN(C2CCc3ccccc3C2)CC1 (configuration not stated) | -8.816 |
| CC(c1cccc(O)c1)N(C)S(N)(=O)=O (configuration not stated) | 16.66 |
| CN(C)Cc1cc(C2CCCCN2S(=O)(=O)Cc2ccccc2)nn1C.Cl (configuration not stated) | 133.2 |
| O=C(CN1CCc2ccccc2C1)NCc1ccco1 | -0.1453 |
| O=C1CN(C(=O)C2CCOC2)CCN1Cc1ccc(Cl)cc1 (configuration not stated) | -11.12 |
| O=C(CC1CC1)N1Cc2nccn2CC(CN2CCCC2)C1 (configuration not stated) | -4.92 |
| COCCC(=O)N1C[C@H](C(C)C)[C@@H](N(C)C)C1 | 108.6 |
| CC(NC(=O)NCc1ccoc1)c1ccc2c(c1)CCC(=O)N2 (configuration not stated) | -4.231 |
| O=C(Cn1cccnc1=O)NCc1cccnc1OCC(F)(F)F | 2.082 |
| COc1ccccc1C(CNC(=O)NCc1cc[nH]n1)N1CCCC1 (configuration not stated) | 5.725 |
| CC(NC(=O)Nc1cccnc1N1CCCC1)c1ccccn1 (configuration not stated) | 9.094 |
| CCC(C)CS(=O)(=O)NC(=O)C1CC1 (configuration not stated) | -14.71 |
| Cc1nc(-c2cncnc2C2CCCNC2)no1.Cl.Cl (configuration not stated) | 112.4 |
| N#CCCn1nc(C(F)(F)F)c2c1CCCC2 | 118.8 |
| Cc1nnc(C(C)N(C)Cc2c(C)nn(-c3ccccc3C)c2C)o1 (configuration not stated) | -9.364 |
| CCCc1nn(Cc2csc(CC)n2)c(=O)o1 | 0.8831 |
| CCN(CC)C(=O)[C@@H]1C[C@@H](NC(=O)c2cccn2C2CC2)CN1C | 0.5236 |
| O=C1CC(c2ccc(C(=O)O)cc2)c2ncn(-c3cccnc3)c2N1 (configuration not stated) | -9.053 |
| COc1ccc(OCC(C)NS(C)(=O)=O)cc1 (configuration not stated) | -2.499 |

| Compound | Percent Effect [%] |
| --- | --- |
| CN(C)CCN(C)C(=O)c1cn(CC2CCCCC2)nn1 | 101.9 |
| CCN(CC)C(=O)Cc1csc(C(C)C)n1 | -7.822 |
| COc1cc(CC(O)CO)c(OC)c2c1OCO2 (configuration not stated) | 13.41 |
| O=C(c1ccc(=O)[nH]n1)N1CCCC(O)(CN2CCC(F)(F)CC2)CC1 (configuration not stated) | 110.9 |
| CCc1nc(C2CCCN(c3ncc(Br)cn3)C2)no1 (configuration not stated) | -4.032 |
| O=C(NC1CC1)[C@H]1C[C@H]2OCC[C@H]2N(CC2CCOCC2)C1.O=C(O)C(F)(F)F | 0.97 |
| CC(C)c1noc(CN2CCN(C(=O)c3ccc(F)cc3)CC2)n1 | 109.7 |
| CC(C)CN1CCCC1c1cc[nH]n1 (configuration not stated) | 114.8 |
| CCSc1ncc(CN2CCN(c3ccc(C#N)cc3)C(=O)C2)cn1 | -0.09513 |
| Cn1ccc(CN2CCC(CO)CC2)cc1=O | -2.803 |
| CN(Cc1cc(Cl)c2c(c1)OCO2)Cc1cscn1 | 1.61 |
| CN(C)C1CCC2(CCN(Cc3cccnc3)CC2)c2ccccc21.O=C(O)C(F)(F)F.O=C(O)C(F)(F)F.O=C(O)C(F)(F)F (configuration not stated) | 103.9 |
| Cc1nsc(NCCNS(=O)(=O)c2cccc(Cl)c2)n1 | 1.185 |
| COc1ccc(S(=O)(=O)NC(=O)c2ccccc2F)cc1OC | -11 |
| Cc1nn(C)c(C)c1S(=O)(=O)NCC1(C(N)=O)CCOCC1 | 87.99 |
| CC(C)c1nn(C)c(N(C)C)c1CNCCC(=O)N(C)C.Cl | -2.081 |
| O=C(COc1cccnc1)N1CCCC(n2cccn2)C1 (configuration not stated) | -8.892 |
| CS(=O)(=O)CCCN(CCc1cccc(F)c1)C1CC1 | 89.73 |
| CC(NC(=O)c1cc(N2CCNC2=O)ccc1F)c1ccc(F)cc1 (configuration not stated) | -0.5858 |
| Cc1ccc(CN(CCCN2CCOCC2)Cc2cnn(C)c2)o1.O=C(O)CC(O)(CC(=O)O)C(=O)O | 97.82 |
| Cc1nc(C#N)c(N2CCC(c3nc(-c4ccccc4)no3)CC2)o1 | 4.008 |
| COc1cc(OC)cc(-c2noc(C(N)CCSC)n2)c1 (configuration not stated) | 122.3 |
| COC(C)(C)c1noc(C2(C#N)CCCC2)n1 | -17.37 |
